# Measured values taken from PubChem BioAssay (NCATS).
# Records with an inconclusive call do not appear. Entries that show only a call come without a potency. The source made the active and inactive calls. Calls follow the shape of the dose curve; as a rule, active = well fitted inhibition curve with a large enough effect; inconclusive = small, poorly fitted or top-dose-only effect; inactive = flat fitted curve, though single readings scatter.
# Experiment: qHTS to identify inhibitors of the type 1 interferon - major histocompatibility complex class I in skeletal muscle: primary screen against the NCATS Pharmaceutical Collection (AID 1347407)
# Settings: human skeletal muscle cells, IFN-b-induced MHC-I HiBiT luminescence, 24 h; series mostly up to 45.9 µM
# Excerpt: Assay Submitter (PI): Travis B. Kinder Ph.D. & James Inglese Ph.D.
# Assay Development and Screening Technology Laboratory (ADST)
# National Center for Advancing Translational Sciences (NCATS), Rockville, MD
# National Institute of Health (NIH), Bethesda, Maryland
# Idiopathic inflammatory myopathies, collectively referred to as myositis, are a group of rare autoimmune diseases characterized by skeletal muscle inflammation, weakness, and usually accompanied by systemic pathologies of the skin, lungs, or vasculature. Current immunosuppressive therapies and glucocorticoids are often not curative and are accompanied by harsh side effects, especially in children with juvenile myositis. We initiated a drug repurposing and development program to identify more targeted, less toxic therapeutics to treat myositis. Although its cause is not known, muscle from a subset of patients have an abundance of the inflammatory type 1 interferon (IFN) and a down-stream product major histocompatibility complex class I (MHC class I), which are both thought to contribute to damage and weakness. We conducted quantitative high throughput screening on 6,576 compounds (4,679 unique) through a series of cell-based assays to identify those that inhibit the IFN-stimulated expression of MHC class I in muscle precursor cells (myoblasts). The compound identification and evaluation strategy utilized a primary screen with reporter-tagged MHC class I in genome-engineered myoblasts, ATP content counter screen for viability, HLA-ABC immunofluorescence secondary screen, and HLA-B RT-qPCR tertiary screen.
# The primary screen utilized CRISPR/Cas9 genome-engineering of immortalized human myoblasts, C25cl48, where a pro-luminescent reporter HiBit was fused to the C-terminus of endogenous MHC class I allele HLA-B*08:01 (HLA-B HiBit myoblasts). HiBit is an 11 amino acid fragment of NanoLuc luminescent reporter (Promega Corporation), and when complexed to the larger LgBit fragment, the reconstituted enzyme produces light in the presence of furimazine substrate (Schwinn et al., 2018). Briefly, HLA-B HiBit myoblasts were plated into 1536-well plates, treated with 4.0 ng/ml human IFN-beta and 2,816 compounds from the NCATS Pharmaceutical Collection (NPC) that contains all drugs approved in the US, EU, and Japan (Huang et al., 2011) in an 8-point, 1:5 titration with a high final concentration of 46 uM. After 24 hrs of treatment, cells were assayed by Nano-Glo HiBiT Lytic Detection System (Promega) and luminescence measured by a ViewLux 1430 Ultra HTS (Perkin Elmer).
# Huang R, Southall N, Wang Y, Yasgar A, Shinn P, Jadhav A, Nguyen D-T, Austin CP. 2011. The NCGC pharmaceutical collection: a comprehensive resource of clinically approved drugs enabling repurposing and chemical genomics. Sci Transl Med 3:80ps16. doi:10.1126/scitranslmed.3001862
# Schwinn MK, Machleidt T, Zimmerman K, Eggers CT, Dixon AS, Hurst R, Hall MP, Encell LP, Binkowski BF, Wood K V. 2018. CRISPR-Mediated Tagging of Endogenous Proteins with a Luminescent Peptide. ACS Chem Biol 13:467-474. doi:10.1021/acschembio.7b00549
# PROTOCOL TABLE (as described by Inglese et al., 2007)
# SEQUENCE No. (e.g., 1, 2, 3, etc.); […] (e.g., Cells, Incubation, Reagent, etc.); VALUE; DESCRIPTION
# 1a; Cells; 5 uL; Use a Multidrop Combi (Thermo Scientific) to seed 350 cells/well into nine Greiner 1536 well white/solid bottom, high base, TC plates in 5 ul/well of iHSKM growth medium (GM) without dexamethasone into columns 1+2. Add metal lids with gas-exchange holes
# 1b; Cells; 5 uL; Use a Multidrop Combi (Thermo Scientific) to seed 350 cells/well into nine Greiner 1536 well white/solid bottom, high base, TC plates in 5 ul/well of iHSKM GM without dexamethasone + 4 ng/ml IFN-b into columns 3 - 48. Add metal lids with gas-exchange holes
# 2; Incubate; 1 hr; Incubate at 37 C, 5% CO2, 95% RH
# […]
# Potency is read from the fitted curve at half-maximal effect.
Compound,Potency,"activity change, negative = inhibition"
CCN(C(C)=O)c1cccc(-c2ccnc3c(C#N)cnn23)c1,inactive,–
CC(=O)[C@H]1CC[C@H]2[C@@H]3CC[C@H]4C[C@](C)(O)CC[C@]4(C)[C@H]3CC[C@]12C,inactive,–
CC(C)=CC1C(C(=O)OCc2cccc(Oc3ccccc3)c2)C1(C)C (stereo not given),inactive,–
NCC(CC(=O)O)c1ccc(Cl)cc1 (stereo not given),–,3.65% [at 0.727 µM] (inactive)
CO[C@]12CC[C@@]3(C[C@@H]1[C@](C)(O)C(C)(C)C)[C@@H]1Cc4ccc(O)c5c4[C@@]3(CCN1CC1CC1)[C@H]2O5,48100 nM (active),–
CC[C@@H](CO)NC(=O)[C@@H]1C=C2c3cccc4c3c(cn4C)C[C@H]2N(C)C1,inactive,–
O=c1oc2ccccc2c(O)c1C(CC(O)c1ccc(-c2ccc(Br)cc2)cc1)c1ccccc1 (stereo not given),inactive,–
CC(C)(C)CC(C)(C)c1ccc(O)cc1,inactive,–
c1ccc2c(c1)Nc1ccccc1S2,inactive,–
COc1ccc(C(CN(C)C)C2(O)CCCCC2)cc1 (stereo not given),inactive,–
NP(N)(=O)NC(=O)c1ccc(F)cc1,inactive,–
NCC1(CC(=O)O)CCCCC1,inactive,–
O=c1[nH]c2ccccc2n1CCCN1CCC(n2c(=O)[nH]c3cc(Cl)ccc32)CC1,inactive,–
FC(F)(F)c1cccc(C2=CCN(CCc3ccc4ccccc4c3)CC2)c1,inactive,–
CCN(CC)CCOC(=O)C(O)(c1ccccc1)c1ccccc1,inactive,–
CC[N+](CC)(CC)CC,inactive,–
Nc1ccncc1,inactive,–
CC1OC(C)OC(C)O1 (stereo not given),inactive,–
COC[C@@H](NC(C)=O)C(=O)NCc1ccccc1,inactive,–
CCCN1CCC[C@@H]2Cc3[nH]ncc3C[C@H]21,inactive,–

Compound,Potency,"activity change, negative = inhibition"
N#CC(C#N)=Cc1ccc(O)c(O)c1,inactive,–
CCOC(=O)C1(c2ccccc2)CCN(CCC(C#N)(c2ccccc2)c2ccccc2)CC1,inactive,–
Oc1cccc2cccnc12,inactive,–
C[C@H]1O[C@@H](O[C@H]2[C@@H](O)C[C@H](O[C@H]3[C@@H](O)C[C@H](O[C@H]4CC[C@@]5(C)[C@H](CC[C@@H]6[C@@H]5CC[C@]5(C)[C@@H](C7=CC(=O)OC7)CC[C@]65O)C4)O[C@@H]3C)O[C@@H]2C)C[C@H](O)[C@@H]1O,26.4 nM (active),–
C#CCOC(C(=O)OCCN(C)C)(c1ccccc1)c1ccccc1,inactive,–
O=C(NC(O)C(Cl)(Cl)Cl)NC(O)C(Cl)(Cl)Cl (stereo not given),inactive,–
Oc1ccc(Cl)cc1Cc1ccccc1,inactive,–
CC(C)(N)Cc1ccc(Cl)cc1,inactive,–
NCCc1cc(O)c(O)cc1O,inactive,–
C[C@@H]1O[C@@H](O[C@H]2C[C@@H](O)[C@]3(CO)[C@H]4[C@H](O)C[C@]5(C)[C@@H](C6=CC(=O)OC6)CC[C@]5(O)[C@@H]4CC[C@]3(O)C2)[C@H](O)[C@H](O)[C@H]1O,52.8 nM (active),–
N[C@@H]1C[C@H]1c1ccccc1,inactive,–
NCC(O)c1ccc(O)cc1 (stereo not given),inactive,–
CC(C)(C)NCC(O)c1cc(Cl)c(N)c(Cl)c1 (stereo not given),inactive,–
Cc1ccc2c(c1)C1CN(C)CCC1N2 (stereo not given),inactive,–
CC(C)=CCOc1c2occc2cc2ccc(=O)oc12,inactive,–
Cn1c(CCCC(=O)O)nc2cc(N(CCCl)CCCl)ccc21,inactive,–
C=C1CC[C@@]2(O)[C@H]3Cc4ccc(O)c5c4[C@@]2(CCN3CC2CC2)[C@H]1O5,inactive,–
NN=C(N)N,inactive,–
Cn1cc(C2=C(c3cn(C4CCN(Cc5ccccn5)CC4)c4ccccc34)C(=O)NC2=O)c2ccccc21,inactive,–
CC(=O)Nc1cc([As](=O)(O)O)ccc1O,inactive,–
